Laboratory results as given in paper PMC11574364.

Legend:
Assay in all cases: protein domain microarray probed with biotinylated miRNA; Domain array: 20 mM Tris-HCl pH 7.4, 200 mM KCl, 0.2 mM EDTA, 0.05% NP40, 2 ug/ul heparin, overnight 4 C. ORF array: PBS pH 7.0 with RNase inhibitor, 100 ng RNA; high values mean tight binding
Conditions in all cases: ssRNA
RBM19(5-6) = target: T1, RBM19(5-6) (Homo sapiens, UniProt Q9Y4C8)
T1 sequence: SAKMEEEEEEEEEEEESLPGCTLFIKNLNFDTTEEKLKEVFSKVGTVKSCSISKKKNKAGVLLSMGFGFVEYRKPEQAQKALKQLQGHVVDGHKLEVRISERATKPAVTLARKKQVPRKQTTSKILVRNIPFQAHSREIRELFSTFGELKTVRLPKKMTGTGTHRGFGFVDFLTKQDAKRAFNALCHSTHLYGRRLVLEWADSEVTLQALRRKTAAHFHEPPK

SSB = target: T2, SSB (Homo sapiens, UniProt P05455)
T2 sequence: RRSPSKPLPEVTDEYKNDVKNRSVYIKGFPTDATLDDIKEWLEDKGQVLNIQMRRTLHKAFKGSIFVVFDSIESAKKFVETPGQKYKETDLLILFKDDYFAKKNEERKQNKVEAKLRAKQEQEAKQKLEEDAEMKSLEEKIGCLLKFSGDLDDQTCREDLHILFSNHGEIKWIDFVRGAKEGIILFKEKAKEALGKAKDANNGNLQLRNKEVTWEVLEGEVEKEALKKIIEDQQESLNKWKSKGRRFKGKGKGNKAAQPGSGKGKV

SAFB2 = SAFB2 (Homo sapiens, UniProt Q14151)
Sequence of SAFB2 (Q14151 380-500): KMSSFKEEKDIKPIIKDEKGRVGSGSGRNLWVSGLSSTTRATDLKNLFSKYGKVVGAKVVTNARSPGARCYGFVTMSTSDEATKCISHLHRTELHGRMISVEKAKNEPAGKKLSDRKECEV

RBM42 = target: T3, RBM42 (Homo sapiens, UniProt Q9BTD8)
T3 sequence: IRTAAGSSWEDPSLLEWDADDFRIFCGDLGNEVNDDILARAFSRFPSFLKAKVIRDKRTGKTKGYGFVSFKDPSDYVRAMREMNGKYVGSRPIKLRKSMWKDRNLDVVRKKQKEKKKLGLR

ROD1(1-2) = ROD1(1-2) (Homo sapiens, UniProt O95758)
Sequence of ROD1(1-2) (O95758 40-280): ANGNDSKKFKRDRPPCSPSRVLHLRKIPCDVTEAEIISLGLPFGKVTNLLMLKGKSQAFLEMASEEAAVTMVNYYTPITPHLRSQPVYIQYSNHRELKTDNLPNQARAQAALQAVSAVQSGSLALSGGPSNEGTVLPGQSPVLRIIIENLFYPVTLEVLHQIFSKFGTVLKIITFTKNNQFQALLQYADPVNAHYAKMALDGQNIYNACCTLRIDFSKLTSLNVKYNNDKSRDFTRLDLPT

RBM9 = target: T4, RBM9 (Homo sapiens, UniProt O43251)
T4 sequence: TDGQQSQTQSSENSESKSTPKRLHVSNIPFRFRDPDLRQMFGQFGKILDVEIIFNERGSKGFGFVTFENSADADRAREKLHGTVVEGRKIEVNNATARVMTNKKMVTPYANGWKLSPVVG

NOVA1(1-2) = target: T5, NOVA1(1-2) (Homo sapiens, UniProt P51513)
T5 chain: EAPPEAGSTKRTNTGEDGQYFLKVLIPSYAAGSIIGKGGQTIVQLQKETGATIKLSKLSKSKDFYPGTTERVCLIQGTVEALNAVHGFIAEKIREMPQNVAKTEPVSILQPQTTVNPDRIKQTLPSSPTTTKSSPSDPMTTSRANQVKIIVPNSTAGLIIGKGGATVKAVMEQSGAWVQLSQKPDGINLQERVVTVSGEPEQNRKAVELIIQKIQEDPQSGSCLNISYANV

PPRC1 = target: T6, PPRC1 (Homo sapiens, UniProt Q5VV67)
T6 sequence: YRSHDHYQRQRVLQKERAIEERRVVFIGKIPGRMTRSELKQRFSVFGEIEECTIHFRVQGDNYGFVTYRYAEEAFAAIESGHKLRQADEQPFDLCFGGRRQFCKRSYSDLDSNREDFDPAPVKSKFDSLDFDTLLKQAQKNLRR

RBM26(1) = target: T7, RBM26(1) (Homo sapiens, UniProt Q5T8P6)
T7 sequence: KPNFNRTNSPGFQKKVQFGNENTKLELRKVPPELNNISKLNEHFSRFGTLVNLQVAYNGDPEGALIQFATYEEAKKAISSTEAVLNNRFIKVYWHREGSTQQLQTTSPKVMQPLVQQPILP

TIA1 = target: T8, TIA1 (Homo sapiens, UniProt P31483)
T8 sequence: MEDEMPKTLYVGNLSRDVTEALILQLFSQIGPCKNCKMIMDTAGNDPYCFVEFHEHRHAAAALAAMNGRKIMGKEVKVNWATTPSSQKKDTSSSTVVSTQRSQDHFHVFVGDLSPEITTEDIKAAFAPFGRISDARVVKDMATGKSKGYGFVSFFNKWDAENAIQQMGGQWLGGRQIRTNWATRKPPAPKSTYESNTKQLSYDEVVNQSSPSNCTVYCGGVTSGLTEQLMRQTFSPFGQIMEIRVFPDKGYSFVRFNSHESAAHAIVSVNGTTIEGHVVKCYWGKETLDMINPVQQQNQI

SETD1B = target: T9, SETD1B (Homo sapiens, UniProt Q9UPS6)
T9 sequence: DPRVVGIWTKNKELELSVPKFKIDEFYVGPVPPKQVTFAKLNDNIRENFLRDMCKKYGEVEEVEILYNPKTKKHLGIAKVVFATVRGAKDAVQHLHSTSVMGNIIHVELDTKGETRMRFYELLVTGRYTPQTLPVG

ADAR(2) = target: T10, ADAR(2) (Homo sapiens, UniProt P55265)
T10 sequence: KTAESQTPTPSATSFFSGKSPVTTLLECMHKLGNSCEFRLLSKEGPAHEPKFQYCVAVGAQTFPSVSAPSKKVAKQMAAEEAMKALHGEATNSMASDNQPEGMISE

RBM33 = target: T11, RBM33 (Homo sapiens, UniProt Q96EV2)
T11 sequence: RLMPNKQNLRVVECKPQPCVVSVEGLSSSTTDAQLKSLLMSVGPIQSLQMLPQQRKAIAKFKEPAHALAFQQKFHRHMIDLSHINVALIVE

RBM28(3-4) = target: T12, RBM28(3-4) (Homo sapiens, UniProt Q9NW13)
T12 sequence: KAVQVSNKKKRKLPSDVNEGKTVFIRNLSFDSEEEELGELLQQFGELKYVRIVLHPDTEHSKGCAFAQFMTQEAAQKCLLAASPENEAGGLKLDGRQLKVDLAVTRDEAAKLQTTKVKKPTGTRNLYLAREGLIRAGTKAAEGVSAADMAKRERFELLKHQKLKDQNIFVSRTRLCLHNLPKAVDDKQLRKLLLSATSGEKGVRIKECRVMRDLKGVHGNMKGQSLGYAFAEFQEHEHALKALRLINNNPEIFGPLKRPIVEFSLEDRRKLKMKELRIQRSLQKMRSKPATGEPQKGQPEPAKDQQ

RBM48 = target: T13, RBM48 (Homo sapiens, UniProt Q5RL73)
T13 sequence: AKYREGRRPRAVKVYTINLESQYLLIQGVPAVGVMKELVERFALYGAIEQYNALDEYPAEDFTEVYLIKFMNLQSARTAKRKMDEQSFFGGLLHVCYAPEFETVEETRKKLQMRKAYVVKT

Kanadaptin = target: T14, Kanadaptin (Homo sapiens, UniProt Q9BWU0)
T14 sequence: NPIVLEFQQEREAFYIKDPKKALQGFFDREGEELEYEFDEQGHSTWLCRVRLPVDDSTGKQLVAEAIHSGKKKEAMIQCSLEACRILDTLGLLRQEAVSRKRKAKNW

ZNF638 = target: T15, ZNF638 (Homo sapiens, UniProt Q14966)
T15 sequence: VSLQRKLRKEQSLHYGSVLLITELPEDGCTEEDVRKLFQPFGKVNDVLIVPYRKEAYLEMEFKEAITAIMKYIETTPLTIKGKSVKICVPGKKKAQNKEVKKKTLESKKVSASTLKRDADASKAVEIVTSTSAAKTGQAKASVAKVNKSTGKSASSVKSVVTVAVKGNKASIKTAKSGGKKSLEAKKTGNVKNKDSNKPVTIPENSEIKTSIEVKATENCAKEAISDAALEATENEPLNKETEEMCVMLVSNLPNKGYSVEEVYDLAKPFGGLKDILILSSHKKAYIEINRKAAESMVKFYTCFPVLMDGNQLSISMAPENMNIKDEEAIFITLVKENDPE

PKR(1-2) = PKR(1-2) (Homo sapiens, UniProt P19525)
Sequence of PKR(1-2) (P19525 1-186): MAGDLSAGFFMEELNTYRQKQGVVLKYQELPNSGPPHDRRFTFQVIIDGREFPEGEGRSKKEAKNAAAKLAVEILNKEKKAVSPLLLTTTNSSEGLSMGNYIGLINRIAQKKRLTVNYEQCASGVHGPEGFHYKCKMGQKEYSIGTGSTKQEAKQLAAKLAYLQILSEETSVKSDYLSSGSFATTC

ADAR(3) = target: T16, ADAR(3) (Homo sapiens, UniProt P55265)
T16 sequence: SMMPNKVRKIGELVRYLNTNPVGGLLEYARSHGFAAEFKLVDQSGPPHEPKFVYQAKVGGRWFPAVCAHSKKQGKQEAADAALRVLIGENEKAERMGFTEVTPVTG

DDX9(1)/DHX9 = DDX9(1)/DHX9 (Homo sapiens, UniProt Q08211)
Sequence of DDX9(1)/DHX9 (Q08211 1-89): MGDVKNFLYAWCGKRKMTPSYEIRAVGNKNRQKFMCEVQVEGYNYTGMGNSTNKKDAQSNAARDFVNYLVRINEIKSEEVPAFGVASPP

Sequence	binding signal (RBM19(5-6))	binding signal (SSB)	binding signal (SAFB2)	binding signal (RBM42)	binding signal (ROD1(1-2))	binding signal (RBM9)	binding signal (NOVA1(1-2))	binding signal (PPRC1)	binding signal (RBM26(1))	binding signal (TIA1)	binding signal (SETD1B)	binding signal (ADAR(2))	binding signal (RBM33)	binding signal (RBM28(3-4))	binding signal (RBM48)	binding signal (Kanadaptin)	binding signal (ZNF638)	binding signal (PKR(1-2))	binding signal (ADAR(3))	binding signal (DDX9(1)/DHX9)
UGAGGUAGUAGGUUGUAUAGUU	39.6 ± 0.516 fluorescence intensity	76.1 ± 6.81 fluorescence intensity	130 ± 21.8 fluorescence intensity	57.7 ± 4.36 fluorescence intensity	49.2 ± 4.26 fluorescence intensity	693 ± 16.3 fluorescence intensity	27.6 ± 0.799 fluorescence intensity	24.9 ± 1.13 fluorescence intensity	395 ± 44.7 fluorescence intensity	584.8 ± 5.47 fluorescence intensity	21.4 ± 1.84 fluorescence intensity	21.92 ± 0.0141 fluorescence intensity	24.2 ± 0.735 fluorescence intensity							
UGAGGUAGUAGGUUGUAUGGUU	231.1 ± 1.89 fluorescence intensity	770 ± 38.1 fluorescence intensity	488.9 ± 0.622 fluorescence intensity	362 ± 5.61 fluorescence intensity	367 ± 26.4 fluorescence intensity	1940 ± 112 fluorescence intensity	90.1 ± 7.43 fluorescence intensity	134 ± 3.36 fluorescence intensity	1460 ± 57.5 fluorescence intensity	1030 ± 40.8 fluorescence intensity	22.4 ± 0.396 fluorescence intensity	22.7 ± 0.559 fluorescence intensity	40.1 ± 0.601 fluorescence intensity	77 ± 4.09 fluorescence intensity	94.7 ± 35.8 fluorescence intensity	47.3 ± 6.22 fluorescence intensity	38.3 ± 1.35 fluorescence intensity	28.7 ± 2.65 fluorescence intensity	30.3 ± 3.34 fluorescence intensity	49.7 ± 9.25 fluorescence intensity
UGAGGUAGUAGGUUGUGUGGUU	318.4 ± 2.5 fluorescence intensity	686 ± 34.9 fluorescence intensity	826.5 ± 2.57 fluorescence intensity	613 ± 9.75 fluorescence intensity	562 ± 23.1 fluorescence intensity	1610 ± 18 fluorescence intensity	134 ± 4.86 fluorescence intensity	155 ± 53.3 fluorescence intensity	1560 ± 215 fluorescence intensity	871 ± 40.8 fluorescence intensity	24.2 ± 1.14 fluorescence intensity	22.6 ± 1.85 fluorescence intensity	32.8 ± 1.94 fluorescence intensity	135 ± 19.4 fluorescence intensity	128 ± 27.9 fluorescence intensity	62.8 ± 3.11 fluorescence intensity	57.9 ± 2.93 fluorescence intensity	53.5 ± 3.56 fluorescence intensity	31.8 ± 4.56 fluorescence intensity	68.5 ± 11.3 fluorescence intensity
UAGCUUAUCAGACUGAUGUUGA	23.1 ± 1.03 fluorescence intensity	22.6 ± 3.15 fluorescence intensity	54.58 ± 0.247 fluorescence intensity	21 ± 0.962 fluorescence intensity		916 ± 20.1 fluorescence intensity			31 ± 1.68 fluorescence intensity	631 ± 33.9 fluorescence intensity		23.2 ± 3.02 fluorescence intensity								
AGAGGUAGUAGGUUGCAUAGUU	122 ± 10.5 fluorescence intensity	587.4 ± 5.08 fluorescence intensity	328.4 ± 1.94 fluorescence intensity	231 ± 13.5 fluorescence intensity	339 ± 66.7 fluorescence intensity	2720 ± 95.4 fluorescence intensity	318 ± 18.7 fluorescence intensity	97 ± 3.22 fluorescence intensity	1530 ± 59.8 fluorescence intensity	1240 ± 50.7 fluorescence intensity	20.2 ± 1.15 fluorescence intensity	23.9 ± 0.346 fluorescence intensity	28.3 ± 2.28 fluorescence intensity	54.1 ± 1.09 fluorescence intensity	90.1 ± 12.4 fluorescence intensity	33.9 ± 1.02 fluorescence intensity	29.21 ± 0.262 fluorescence intensity	24.8 ± 1.68 fluorescence intensity	24.2 ± 0.771 fluorescence intensity	29.6 ± 4.33 fluorescence intensity
CAGUGCAAUGAUGAAAGGGCAU	110 ± 1.73 fluorescence intensity	324 ± 18.3 fluorescence intensity	298 ± 17.8 fluorescence intensity	187 ± 2.13 fluorescence intensity	116 ± 66.5 fluorescence intensity	1850 ± 25.3 fluorescence intensity	260.9 ± 1.94 fluorescence intensity	43 ± 4.72 fluorescence intensity	478 ± 6.75 fluorescence intensity	537.8 ± 3.27 fluorescence intensity		22 ± 1.29 fluorescence intensity	26.1 ± 1.95 fluorescence intensity	25.9 ± 2.84 fluorescence intensity	51.01 ± 0.233 fluorescence intensity		33.6 ± 1.92 fluorescence intensity			
